MBNL1-CUG inh = blocks human MBNL1 binding to CUG repeat RNA; Q9NR56; TR-FRET MBNL1-His/biotin-(CUG)12 binding, 665/545 ratio; hit rate 0.036% among 280,000; Potency, µM (top dose mostly 57.5 µM), inactives show top-dose activity change, negative = inhibition, most hits filed as inhibitors; active = well fitted inhibition curve with a large enough effect in the signal ratio, with a control signal flat, not every such curve was filed as active; inconclusive = small, poorly fitted or top-dose-only effect, or effect the other way, or a change in a side signal; inactive = no such curve, though single readings can be large or run the other way; the % refers to the signal ratio; note: potency is the fitted concentration of half-maximal effect; % is set by controls: 0 for no effect and ±100 for the full control effect
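TR-FRET readout: Ex 340 nm, 665/545 nm emission ratio, normalized to buffer-only (basal) and MBNL1-(CUG)12 controls. Complex of MBNL1-His with Biotin-(CUG)12, compounds 92 nM–58 uM, incubated 60 min at room temperature.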
CBFb-RUNX1 inh = blocks binding between human CBF-beta and RUNX1. AlphaScreen CBFb-His/RUNX1-biotin binding, biochemical. AID 1477. Potency, µM (series often up to 59.8 µM), without a hit: top-dose activity, negative = inhibition, hits mostly inhibitors. Q01196+Q13951. 230,000 tested, under 10 active; note: % of control where 0% means no effect
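AlphaScreen proximity signal reports loss of binding between His-tagged CBF-beta and biotin-labelled RUNX1, each at 30 nM. Proteins are pre-associated for 20 minutes, compounds added for 15 minutes, then beads for 90 minutes, all at ambient temperature.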
KCNH2 3.1 block = blocks the human KCNH2 3.1 channel isoform | U2OS KCNH2 3.1, thallium flux FluxOr; stronger effect = lower value | activity change, % (tested at about 1.8 µM) | hit rate 0.95% among 340,000 | AID 720553;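 active = maximum activity change below -70%; inconclusive = maximum activity change from -70% to -50%; inactive = maximum activity change above -50%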;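 note: thallium influx rate constant from kinetic fluorescence after stimulation buffer; % is set by controls: 0 for no effect and ±100 for the full control effect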
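Kinetic fluorescence (2 min after stimulation buffer) measures Tl+ influx through KCNH2 3.1 expressed by viral transduction in U2OS cells; the rate constant is normalized against DMSO controls serving as positive and negative references.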
VDR inh = inhibitors of human vitamin D receptor. VDR-SRC2-3 peptide fluorescence polarization, 2 h. Potency, µM, without a hit: max response, negative = inhibition, actives largely listed as inhibitors. P11473. hit rate 0.93% among 400,000; note: potency is the fitted concentration of half-maximal effect; % is set by controls: 0 for no effect and ±100 for the full control effect
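VDR–SRC2-3 interaction, FP format. Cmpds 23 nl via pintool, brief spin, 2 h ambient incubation.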
KCNH2 WT inh = KCNH2 (human, wildtype) channel inhibition. hit rate 0.37% among 340,000. activity change, % at 1.84 µM. AID 720551. Q12809. U2OS, BacMam KCNH2, thallium flux FluxOr; stronger effect = lower value;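 active = maximum activity change below -70%; inconclusive = maximum activity change between -70% and -50%; inactive = maximum activity change above -50%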; note: % is set by controls: 0 for no effect and ±100 for the full control effect
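U2OS cells transduced with wild-type KCNH2 virus are loaded with FluxOr dye for 45 min, and thallium flux is measured in kinetic reads before and after stimulation buffer. Rate constants are normalized to DMSO controls.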
PLK1 PBD block = blocks phosphopeptide binding to human PLK1 polo-box domain | P53350 | Potency, µM, for inactives: max response, negative = inhibition, hits mostly inhibitors | hit rate 2.8% among 360,000 | Plk1 PBD binding of FITC phosphopeptide, fluorescence polarization; note: potency is the fitted concentration of half-maximal effect; series mostly up to about 57 µM; % is set by controls: 0 for no effect and ±100 for the full control effect; nearly all actives have a fitted effect of over 65% in size
VDR inh confirm = inhibits human vitamin D receptor, primary hit validation; AID 602199; shares compounds with VDR inh; Potency, µM, hits mostly inhibitors; hit rate 89% among 840; VDR-coactivator inhibition assay, qHTS confirmation; note: potency is the fitted concentration of half-maximal effect
VDR FP fluor = confirmation of human VDR-coactivator binding inhibitors, fluorescein label; shares compounds with VDR inh; VDR-coactivator binding, fluorescein fluorescence polarization; Potency, µM (series often up to 57.1 µM), without a hit: top-dose activity change, negative = inhibition, usual class: inhibitors; hit rate 48% among 840; note: potency is the fitted concentration of half-maximal effect
VDR bla = inhibits human VDR in beta-lactamase reporter cells. shares compounds with VDR inh. VDR beta-lactamase reporter cells, FRET ratio; cells co-treated with VDR agonist LG190178. Potency, µM (series often up to 46.1 µM), for the others: at the top dose activity change, negative = inhibition, usual class: inhibitors. hit rate 23% among 840. AID 602202; note: potency is the fitted concentration of half-maximal effect; % is set by controls: 0 for no effect and ±100 for the full control effect
VDR cytotox = cytotoxic in counter-screen for VDR inhibitors; AID 602204; Potency, µM (highest dose often 48.3 µM), for inactives: top-dose activity change, negative = cytotoxicity, hits mostly cytotoxic; hit rate 18% among 840; cytotoxicity counter-screen, cell viability, qHTS; shares compounds with VDR inh;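 note: potency is the fitted concentration of half-maximal effect; plate controls were DMSO for no effect and high-concentration cycloheximide for full effect; nearly all actives have a fitted effect of over 75% in size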
Numbers without * were called inactive; ? = inconclusive; nt = no result given. Only some compounds are listed: those with a hit (about 3.8% of all), similar ones and a draw of the others. Unless noted, calls come from the whole dose curve; as a rule, active = well fitted curve in the direction sought with a large enough effect; inconclusive = small, poorly fitted or top-dose-only effect, or another doubt; inactive = no such curve, though single readings can be large; an effect the other way counts as inactive or inconclusive.

SMILES	MBNL1-CUG inh	CBFb-RUNX1 inh	KCNH2 3.1 block	VDR inh	KCNH2 WT inh	PLK1 PBD block	VDR inh confirm	VDR FP fluor	VDR bla	VDR cytotox
COc1ccccc1CNC(=O)c1ccc(Cn2c(SCc3ccccc3)nc3cccnc32)cc1	nt	nt	nt	9.2%	nt	nt	nt	nt	nt	nt
CCOc1cc(/C=C2/C(=O)ON=C2C)ccc1OCc1ccc(F)cc1	2.0%	4.7%	12.6	79.4µM*	-12.8	?	?	157.4%	-4.8%	-34.0%
O=C(CSc1ncnc2c1nnn2Cc1ccccc1)NC1CCCC1	1.2%	8.9%	9.8	-2.9%	5.6	-29.5%	nt	nt	nt	nt
CCC(CC)C(=O)Nc1c2c(nn1-c1ccc(OC)cc1)CS(=O)(=O)C2	-5.6%	0.3%	4.0	-7.3%	-7.3	-5.7%	nt	nt	nt	nt
COc1c(C)cccc1C(=O)Nc1ccc(Cl)c(-c2nc3cc(C)ccc3o2)c1	nt	nt	nt	9.1%	nt	nt	nt	nt	nt	nt
CN(Cc1ccccc1)C(=O)COC(=O)c1ccc(=O)n(Cc2ccccc2)n1	nt	nt	0.5	0.2%	3.3	-0.1%	nt	nt	nt	nt
Cc1ccc(C2(C)NC(=O)N(CC(=O)Nc3nc(-c4ccccn4)cs3)C2=O)cc1 (stereo unspecified)	nt	nt	6.8	?	5.5	4.23µM*	11.2*	?	?	-16.2%
O=C1C(Cl)=C(NS(=O)(=O)c2ccc([N+](=O)[O-])cc2)C(=O)c2ccccc21	?	4.2%	7.1	22.4µM*	2.0	?	5.97*	?	?	?
Cc1ccc(-n2nc(C)c3c(C)c(CCC(=O)NCc4ccccc4Cl)c(C)nc32)cc1C	nt	nt	nt	-5.2%	nt	nt	nt	nt	nt	nt
CC1=NOC(=O)/C1=C\c1ccc(-c2ccc(Cl)cc2Cl)o1	-1.6%	-8.7%	-18.7	22.4µM*	1.2	0.423µM*	3.77*	2.24µM*	?	?
COc1cccc(NC(=O)C(C)n2c(=O)cc(C(F)(F)F)c3c(C)nn(C)c32)c1 (stereo unspecified)	nt	nt	nt	1.6%	nt	nt	nt	nt	nt	nt
S=C(c1ccc(-c2ccc(Br)cc2)o1)N1CCOCC1	19.1%	?	-19.6	?	-0.3	?	nt	nt	nt	nt
Oc1ccc(C(=S)N2CCN(c3cccc(Cl)c3)CC2)cc1	4.3%	-11.0%	-5.3	?	-4.5	8.44µM*	?	?	-23.2%	3.7%
Cc1cc(C)c(NC(=O)c2nc3ccccc3nc2N2CCCCC2)c(C)c1	nt	nt	nt	3.1%	nt	nt	nt	nt	nt	nt
COc1ccc(/C=C2/C(=O)ON=C2c2ccccc2)cc1OC	5.4%	-7.0%	3.3	39.8µM*	0.7	1.89µM*	21.2*	?	-2.9%	-7.4%
CCc1ccc(-c2nc(SCC(=O)NCCOC)c(-c3ccc(C)cc3)[nH]2)cc1	nt	nt	nt	-13.7%	nt	nt	nt	nt	nt	nt
O=C1C(=O)c2ccc(-c3ccccc3)cc2-c2ccccc21	?	-16.3%	1.9	3.55µM*	-11.4	-19.0%	0.67*	?	3.26µM*	2.51µM*
CS(=O)(=O)c1ccc(S(=O)CC(=O)OCc2ccccc2)c([N+](=O)[O-])c1 (stereo unspecified)	?	4.6%	0.2	17.8µM*	-0.1	2.38µM*	9.47*	12.6µM*	?	20.6µM*
COC(=O)[C@@]1(Cc2ccccc2)[C@H]2c3cc(C(=O)N4CCCC4)n(CCc4ccccn4)c3C[C@H]2CN1C(=O)c1ccccc1	nt	5.8%	nt	nt	nt	nt	nt	nt	nt	nt
COc1cc(OC)cc(C(=O)NCc2ccc3c(c2)OCO3)c1	-3.5%	nt	-4.8	-7.4%	-7.2	-3.8%	nt	nt	nt	nt
O=C(O)c1cc(Nc2cc(Cl)c3nonc3c2[N+](=O)[O-])ccc1O	?	nt	-2.6	3.55µM*	-18.3	4.74µM*	2.67*	?	3.3%	19.0%
CC[C@]12CCCN3CCc4c(n(c5ccccc45)C(=O)C1)[C@@H]32	nt	nt	?	-11.3%	47.2	-2.6%	nt	nt	nt	nt
COC(=O)c1ccccc1NC(=O)CCc1c(C)nc2c(c(C)nn2-c2ccccc2)c1C	nt	nt	nt	5.7%	nt	nt	nt	nt	nt	nt
CCOC(=O)c1c(-c2ccccc2)csc1NC(=O)c1nc(S(=O)(=O)CC)ncc1Cl	nt	nt	nt	17.8µM*	nt	nt	3.16*	?	4.61µM*	21.2µM*
CCOC(=O)/C(=C\c1cccc(O)c1)c1nc2sc(C)c(C)c2c(=O)[nH]1	nt	1.3%	nt	44.7µM*	3.8	4.74µM*	3.36*	?	20.6µM*	?
